Records with an inconclusive call do not appear. A call without a number means that no potency is given here. More than one record can exist for a structure, and the calls need not agree. Calls of active or inactive are those of the source. Calls follow the shape of the dose curve; as a rule, active = well fitted cell-killing curve with a large enough effect in the repeat runs; inconclusive = weak or mixed curves, or effect the other way; inactive = flat fitted curve, though single readings scatter.
Assay: cAMP Responsive Elements (CRE) small molecule antagonists, cell-based qHTS assay: qHTS cell viability counter screen (AID 2060913); also: nearly all actives have a fitted effect of over 40% in size; also: potency is read from the fitted curve at half-maximal effect
Details: CRE-bla HEK293T viability, CellTiter-Glo luminescence, 5 h; series mostly up to 92.4 µM
Outline: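 HEK293T CRE-bla, 2,000 cells/well, 18 h preincubation; cpd in DMSO + NKH477 0.25 uM final, 3 h 37 C/5% CO2; LiveBLAzer 2 h RT, then CellTiter-Glo 30 min RT, luminescence.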

| SMILES | Potency | viability change, negative = cytotoxic |
| --- | --- | --- |
| CC(=O)NC(Cc1ccccc1)C(=O)O (stereo not drawn) | inactive |  |
| CCOC(=O)C(O)c1ccccc1 (stereo not drawn) | inactive |  |
| CCN(CC)c1cccc(C)c1 | inactive |  |
| CCCCC/C=C\C/C=C\CCCCCCCC(=O)NC(C)c1ccccc1 (stereo not drawn) | inactive |  |
| Cc1cc2c(OCC(CNC(C)(C)C)OC(=O)c3ccccc3)cccc2[nH]1 (stereo not drawn) | inactive |  |
| CC(C)CCCCCCOC(=O)C1CCCCC1C(=O)OCCCCCCC(C)C (stereo not drawn) | inactive |  |
| c1ccc(Cc2ccccc2)cc1 | inactive |  |
| OC1CCCCCCCCCCC1 | inactive |  |
| Cc1cccc(C)c1C | inactive |  |
| O=C(CCc1ccc(O)cc1)c1c(O)cc(O)cc1O | inactive |  |
| Cc1cc(F)ccc1-c1cc(N2CC[C@@H](O)[C@H]2CO)ncc1N(C)C(=O)C(C)(C)c1cc(C(F)(F)F)cc(C(F)(F)F)c1 | 44.6 µM (active) |  |
| C=C(C)C(=O)OCCOC(=O)C(=C)C | inactive |  |
| COc1cc(C(=O)NCCCCCC(=O)O)cc(OC)c1OC | inactive |  |
| O=[Se](O)O | 61.2 µM (active) | 6.01% [at 18.9 µM] (inactive) |
| CCCCCCCCOC(=O)c1ccc(O)cc1 | inactive |  |
| CCC(C)[O-].CCC(C)[O-].CCOC(=O)/C=C(/C)[O-].[Al+3] | inactive |  |
| Cc1cc(=O)oc2cc(O)cc(O)c12 | inactive |  |
| Oc1ccc(C2(c3ccc(O)c(C4CCCCC4)c3)CCCCC2)cc1C1CCCCC1 | 43.3 µM (active) |  |
| CC(C)C(=O)OCc1ccccc1 | inactive |  |
| CC12CCC(C(=O)C1=O)C2(C)C (stereo not drawn) | inactive |  |

| SMILES | Potency | viability change, negative = cytotoxic |
| --- | --- | --- |
| O=C(O)c1ccc(Cl)c(Cl)c1 | inactive |  |
| NC(=O)N1c2ccccc2C=Cc2ccccc21 | inactive |  |
| CC(Oc1c(Cl)cccc1Cl)C1=NCCN1 (stereo not drawn) | inactive |  |
| CCCCN(CCCC)CC(O)c1cc(Cl)cc2c1-c1ccc(Cl)cc1/C2=C/c1ccc(Cl)cc1 (stereo not drawn) | inactive |  |
| O=C(O)CP(=O)(O)O | inactive |  |
| Cc1ccc(Cl)cc1 | inactive |  |
| N#CC1(c2ccc(F)cc2)CCC(=O)CC1 | inactive |  |
| CC(=O)Oc1ccc(C(C)=O)cc1 | inactive |  |
| O=C(NCCCN1CCOCC1)c1ccc(Cl)cc1 | inactive |  |
| c1ccc(C(O[C@H]2CCCN(CCc3ccc4c(c3)OCO4)C2)c2ccccc2)cc1 | inactive |  |
| CCCCCCCCCCCCS | inactive |  |
| CC(=O)Nc1ccc(C)cc1C | inactive |  |
| CC1(C)CCC[C@]2(C)[C@H]3CCO[C@]3(C)CC[C@@H]12 | inactive |  |
| CCCCc1cc2ccccc2c(OCCN(C)C)n1 | inactive |  |
| CC(=O)Oc1ccc(C2(c3ccc(OC(C)=O)cc3)Oc3ccccc3NC2=O)cc1 | inactive |  |
| C[Si](C)(C)O[Si](O)(O)O | inactive |  |
| C=C[Si](OC(=C)C)(OC(=C)C)OC(=C)C | inactive |  |
| c1ccc2sc(SN(C3CCCCC3)C3CCCCC3)nc2c1 | inactive |  |
| NC(N)=NCCN1CCCCCCC1 |  | 0.247% [at 0.349 µM] (inactive) |
| O=C(O)c1ccc(C(=O)O)c(C(=O)O)c1 | inactive |  |

Assay: cAMP Responsive Elements (CRE) small molecule agonists, cell-based qHTS assay: qHTS cell viability counter screen (AID 2060914); also: nearly all actives have a fitted effect of over 50% in size
Details: CRE-bla HEK293T viability, CellTiter-Glo luminescence, 5 h; series mostly up to 92.4 µM
Outline: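 Luminescence read-out (CellTiter-Glo, 30 min RT) of ATP-based viability in CRE-bla HEK 293T cells, run in the same wells as the β-lactamase reporter assay after 3 h compound treatment at 37 °C.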

| SMILES | Potency | activity change, negative = cytotoxicity |
| --- | --- | --- |
| CC(=O)NC(Cc1ccccc1)C(=O)O (stereo not drawn) | inactive |  |
| CCOC(=O)C(O)c1ccccc1 (stereo not drawn) | inactive |  |
| CCN(CC)c1cccc(C)c1 | inactive |  |
| CCCCC/C=C\C/C=C\CCCCCCCC(=O)NC(C)c1ccccc1 (stereo not drawn) | inactive |  |
| c1ccc(Cc2ccccc2)cc1 | inactive |  |
| OC1CCCCCCCCCCC1 | inactive |  |
| Cc1cccc(C)c1C | inactive |  |
| O=C(CCc1ccc(O)cc1)c1c(O)cc(O)cc1O | inactive |  |
| C=C(C)C(=O)OCCOC(=O)C(=C)C | inactive |  |
| COc1cc(C(=O)NCCCCCC(=O)O)cc(OC)c1OC | inactive |  |
| CCCCCCCCOC(=O)c1ccc(O)cc1 | inactive |  |
| CCC(C)[O-].CCC(C)[O-].CCOC(=O)/C=C(/C)[O-].[Al+3] | inactive |  |
| Cc1cc(=O)oc2cc(O)cc(O)c12 | inactive |  |
| CC(C)C(=O)OCc1ccccc1 | inactive |  |
| CC12CCC(C(=O)C1=O)C2(C)C (stereo not drawn) | inactive |  |
| O=C(O)c1ccc(Cl)c(Cl)c1 | inactive |  |

| SMILES | Potency | activity change, negative = cytotoxicity |
| --- | --- | --- |
| NC(=O)N1c2ccccc2C=Cc2ccccc21 | inactive |  |
| CC(Oc1c(Cl)cccc1Cl)C1=NCCN1 (stereo not drawn) | inactive |  |
| CCCCN(CCCC)CC(O)c1cc(Cl)cc2c1-c1ccc(Cl)cc1/C2=C/c1ccc(Cl)cc1 (stereo not drawn) | inactive |  |
| O=C(O)CP(=O)(O)O | inactive |  |
| Cc1ccc(Cl)cc1 | inactive |  |
| N#CC1(c2ccc(F)cc2)CCC(=O)CC1 | inactive |  |
| CC(=O)Oc1ccc(C(C)=O)cc1 | inactive |  |
| O=C(NCCCN1CCOCC1)c1ccc(Cl)cc1 | inactive |  |
| CC(=O)Nc1ccc(C)cc1C | inactive |  |
| CC1(C)CCC[C@]2(C)[C@H]3CCO[C@]3(C)CC[C@@H]12 | inactive |  |
| CCCCc1cc2ccccc2c(OCCN(C)C)n1 | inactive |  |
| C[Si](C)(C)O[Si](O)(O)O | inactive |  |
| C=C[Si](OC(=C)C)(OC(=C)C)OC(=C)C | inactive |  |
| c1ccc2sc(SN(C3CCCCC3)C3CCCCC3)nc2c1 | inactive |  |
| NC(N)=NCCN1CCCCCCC1 |  | -6.13% [at 0.349 µM] (inactive) |
| O=C(O)c1ccc(C(=O)O)c(C(=O)O)c1 | inactive |  |

From PubChem BioAssay (Tox21)
